Screening data (PubChem)
Compounds with a hit are over-represented: about 4.8% of the library has one in this group of screens.
Beta cell apopt = beta cell apoptosis inhibition; INS-1E cytokine-induced death, ATP luminescence, 48 h; percent of positive-control rescue, neutral wells zero; protection from apoptosis, % (no concentration beside the values); actives 0.8% (n = 300,000); AID 435005;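 active = Every replicate reaches about 75%, or at least half do and their mean reaches it too, limit read from the data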;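 note: 0% = cytokine-treated negative control wells and 100% = positive control rescue; higher means more ATP so stronger rescue from cytokine killing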
Calb FLC = C. albicans growth modulation with fluconazole | actives 0.57% (n = 300,000) | growth inhibition, % (test concentration not listed) | C. albicans CaCi-2 (fluconazole-resistant clinical isolate) + fluconazole, Alamar Blue growth, 48 h;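 active = growth inhibition above about 58% in most replicates, limit read from the data, passing the limit was not always enough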;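 note: all wells also contain fluconazole at 8 µg/ml as a sub-toxic cotreatment; 0% = median of DMSO wells and 100% = median of geldanamycin control wells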
MPTP inh = blocks calcium-induced mitochondrial swelling | inhibition, % at 10 µM | isolated mouse mitochondria, Ca2+ swelling absorbance, 30 min | actives 1.4% (n = 360,000) | AID 602449;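 active = inhibition of 50% or more, scaled per plate between neutral and stimulator controls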;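 note: 0% = DMSO wells given calcium and 100% = 1 mM EGTA wells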
CSC inhib = cancer stem cell inhibition; actives 1.1% (n = 300,000); cancer stem cell-like cells viability, luminescence; inhibition, % at 7.5 µM; in the data active = inhibition above about 75%; tested in HMLE shEcad cells
Mdm2 MdmX PPI = inhibitors of human Mdm2/MdmX interaction | O15151+Q00987 | SaOS-2 split-luciferase Mdm2/MdmX complementation, luminescence | inhibition, % at 8 µM | actives 3% (n = 330,000) | AID 485346;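 active = inhibition of at least 50% at 8 µM in the primary screen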
Mdm2-MdmX conf = human Mdm2/MdmX binding inhibition, confirmed; shares compounds with Mdm2 MdmX PPI; luminescent assay; inhibition, % at 8 µM; actives 55% (n = 10,000); AID 489028; in the data active = inhibition above about 40%
FLuc counter = counter-screen for Mdm2/MdmX inhibitors: full-length luciferase | shares compounds with Mdm2 MdmX PPI | SaOS-2 full-length luciferase counterscreen, luminescence | inhibition, % at 8 µM | actives 77% (n = 6,200) | AID 504607;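 active = mean inhibition at 8 µM reaching about 37%, which flags the compound as non-specific, limit read from the data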;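 note: p53-null SaOS-2 cells with luciferase driven by a doxycycline-inducible promoter; compound on cells about two nights before reading with doxycycline added after day one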
The depositor's hits bear a star.

For CCN1C(=O)c2cccc3c(S(=O)(=O)N4CCC(C)CC4)ccc1c23 the results were Beta cell apopt -9, MPTP inh 0, CSC inhib -12, Mdm2 MdmX PPI 83*, Mdm2-MdmX conf 42* and FLuc counter 83*.
For O=c1ccc2nc3ccccc3sc-2c1 the results were MPTP inh 12.
`Cc1nnc(NC(=O)CSc2nc(C(C)C)nc3ccccc23)s1` gave Beta cell apopt 1, Calb FLC 3, MPTP inh -1, CSC inhib 62, Mdm2 MdmX PPI 76*, Mdm2-MdmX conf 63* and FLuc counter 44*.
For CCOC(=O)C(CC)(CC)C(=O)/C=C/c1cccc(Br)c1 the results were Beta cell apopt 8, Calb FLC 5, MPTP inh 0, CSC inhib -7, Mdm2 MdmX PPI 97*, Mdm2-MdmX conf 66* and FLuc counter 29.
Screening COc1ccc(N2CCN(S(=O)(=O)c3ccc(-c4cnc(C5CC5)o4)cc3)CC2)cc1 returned Beta cell apopt 10, Calb FLC 24, MPTP inh -1, CSC inhib -12 and Mdm2 MdmX PPI 40.
`Cn1c(-c2ccc(C#N)cc2)c(C#Cc2ccccc2)c2ccccc21` gave MPTP inh 0.
Screening C=C(C(=O)c1ccccc1)C(C(=C)C(=O)c1ccccc1)c1ccc(OC)cc1 returned Beta cell apopt 111*, Calb FLC 2, MPTP inh 3, CSC inhib 59, Mdm2 MdmX PPI 98*, Mdm2-MdmX conf 99* and FLuc counter 50*.
For Cc1ccc(C)c(CN2CCC(CNC(=O)Nc3ccc(Br)cc3F)CC2)c1 the results were Beta cell apopt 7, Calb FLC 7, MPTP inh 3, CSC inhib 5, Mdm2 MdmX PPI 56*, Mdm2-MdmX conf 44* and FLuc counter 69*.
COc1ccc(NC(=O)c2cc(-c3cc(F)ccc3OCC3CCCO3)n[nH]2)c(C)c1 (stereo not drawn) was read as MPTP inh 0.
Screening O=C(NC(Cc1c[nH]c2ccccc12)C(=O)Nc1ccc(F)c([N+](=O)[O-])c1)c1cccs1 (stereo not drawn) returned Beta cell apopt 3, Calb FLC -18, MPTP inh 4, CSC inhib 39, Mdm2 MdmX PPI 96*, Mdm2-MdmX conf 87* and FLuc counter 25.
`CCOC(=O)Cc1csc(SCC(=O)NC2CCS(=O)(=O)C2)n1` (stereo not drawn) gave Beta cell apopt -3, MPTP inh -2 and Mdm2 MdmX PPI -4.
CCCCc1cc(=O)oc2c(C)c(OCc3nn[nH]n3)ccc12 was read as Beta cell apopt 0, Calb FLC 8, MPTP inh 1, CSC inhib 4 and Mdm2 MdmX PPI -5.
`CCCn1c(=O)c(C(=O)NNS(=O)(=O)c2ccc(C)cc2)c(O)c2ccccc21` gave Beta cell apopt 4, Calb FLC -2, MPTP inh 28, CSC inhib 36, Mdm2 MdmX PPI 51*, Mdm2-MdmX conf 30 and FLuc counter 85*.
Screening Cc1n[nH]c(=O)n(N=Cc2c[nH]c3ccccc23)c1=O returned MPTP inh -1.
For CC(C)N1CCN(Cc2cccc(-n3cccn3)c2)CC1CCO (stereo not drawn) the results were Beta cell apopt -1, Calb FLC 1, MPTP inh 3, CSC inhib 7 and Mdm2 MdmX PPI -13.
Screening CCn1cc(C(=O)NCCCN2CC(C)CC(C)C2)c(=O)c2cc(S(=O)(=O)N(C)C3CCCCC3)ccc21 (stereo not drawn) returned Beta cell apopt 12, Calb FLC 7, MPTP inh -2, CSC inhib -6, Mdm2 MdmX PPI 52*, Mdm2-MdmX conf 37 and FLuc counter 60*.
Screening O=C(c1ccccc1)c1nn(-c2ccccc2)c(=O)cc1C(F)(F)F returned Calb FLC 4, MPTP inh 1, CSC inhib 4 and Mdm2 MdmX PPI 44.
Screening O=C(Nc1cccc(-c2cnc3ccccc3n2)c1)c1ccccc1 returned Beta cell apopt 12, Calb FLC 0, MPTP inh -2, CSC inhib -6, Mdm2 MdmX PPI 57* and Mdm2-MdmX conf -34.
